PubChem BioAssay (Tox21)
Results filed as inconclusive are left out. Calls of active or inactive are those of the source. Unless noted, the call rests on the fitted dose curve; in most records, active means well fitted curve in the direction sought with a large enough effect in the repeat runs; inconclusive means weak or mixed curves; inactive means no such curve, though single readings can be large; an effect the other way counts as inactive or inconclusive.

Experiments:
[1] = qHTS assay to identify small molecule antagonists of the estrogen related receptor (ERR) signaling pathway from Tox21 library - cell viability counter screen (AID 1224834); further: nearly all actives have a fitted effect of over 30% in size
In short: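 Counter screen run in ERR cells (2,000 cells/well): cells pre-incubated 6 h, then treated with compounds for 17.5 h at 37 C. Fluorescence was read 30 min after CellTiter-Fluor addition.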

[2] = target: Luciferin 4-monooxygenase (Photinus pyralis) (UniProt P08659); test: qHTS assay to identify small molecule inhibitors of firefly luciferase (AID 1224835); further: series mostly up to about 120 µM; nearly all actives have a fitted effect of over 25% in size
In short: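 Quantitative HTS format; KM concentrations of both substrates. Purified P. pyralis FLuc activity quantified from luminescence images.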

[3] = qHTS assay to identify small molecule agonists of the constitutive androstane receptor (CAR) signaling pathway - cell viability counter screen (AID 1224836); further: series mostly up to about 92 µM; nearly all actives have a fitted effect of over 45% in size
In short: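 HepG2-CYP2B6-hCAR, 2500 cells/well, 4 h pre-incubation; cpd 15 conc + PK11195 0.75 uM final; 23 h, 37 C/5% CO2; CellTiter-Fluor, fluorescence.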

[4] = qHTS assay to identify small molecule antagonists of the constitutive androstane receptor (CAR) signaling pathway - cell viability counter screen (AID 1224837); further: series mostly up to about 92 µM; nearly all actives have a fitted effect of over 45% in size
In short: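 CITCO at 50 nM final was added alongside compounds (15 concentrations) to double-stable hCAR/CYP2B6-2.2kb HepG2 cells. Following 23 hr at 37 C, cell viability was quantified by CellTiter-Fluor fluorescence intensity.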

[5] = target: Nuclear receptor subfamily 1 group I member 3 (Homo sapiens) (UniProt Q14994); test: qHTS assay to identify small molecule antagonists of the constitutive androstane receptor (CAR) signaling pathway (AID 1224838); further: nearly all actives have a fitted effect of over 40% in size
In short: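 Inhibition of CITCO-driven (50 nM final) CYP2B6 reporter expression is measured in HepG2 cells stably carrying hCAR. Fifteen compound concentrations are applied for 24 h at 37 C, followed by luciferase luminescence.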

[6] = qHTS assay to identify small molecule antagonists of the estrogen related receptor signaling pathway with the pleiotropic PPARgamma coactivator (PGC) from Tox21 10K library - cell viability counter screen (AID 1224840; active means well fitted cell-killing curve with a large enough effect in the repeat runs, not every such curve was filed as active; further: nearly all actives have a fitted effect of over 40% in size)
In short: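 Readout: fluorescence intensity from CellTiter-Fluor after 30 min at 37 C/5% CO2. Preceded by 17.5 h treatment of PGC/ERR cells with DMSO-dissolved compounds, added 6 h post-seeding.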

[7] = qHTS assay to identify small molecule antagonists of the estrogen related receptor signaling pathway with the pleiotropic PPARgamma coactivator (PGC) from Tox21 10K library (AID 1224841; call rule not given here; further: series mostly up to about 92 µM; actives are mostly falling curves and most rising ones were filed inactive; nearly all actives have a fitted effect of over 50% in size)
In short: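 One-Glo luminescence, measured after half an hour at room temperature, quantified reporter output of PGC/ERR cells. These had been plated at 2,000 per well, incubated 6 h, dosed with compounds in DMSO, then kept 18 h at 37 C.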

[8] = qHTS assay to identify small molecule agonists of the estrogen related receptor signaling pathway with the pleiotropic PPARgamma coactivator (PGC) from Tox21 10K library (AID 1224842); further: nearly all actives have a fitted effect of over 15% in size
In short: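 PGC/ERR reporter cells (NTP line) were seeded 2,000 per well, rested 6 h at 37 C/5% CO2, then pin-dosed with compounds in DMSO for 18 h at 37 C; luciferase read by One-Glo luminescence after 30 min at room temperature.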

[9] = target: Thyrotropin receptor (Homo sapiens) (UniProt P16473); test: qHTS assay to identify small molecule agonists of the thyroid stimulating hormone receptor (TSHR) signaling pathway (AID 1224843; calls by dose curve; further: nearly all actives have a fitted effect of over 45% in size)
In short: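 Using 15 concentrations per compound in triplicate, cAMP production was monitored in TSHR-HEK293 cells after 30 min compound incubation at RT; HTRF reagents followed, with fluorescence intensity recorded after 1 h.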

[10] = qHTS assay to identify small molecule agonists of the hypoxia (HIF-1) signaling pathway - cell viability counter screen (AID 1224844; calls by dose curve; further: nearly all actives have a fitted effect of over 50% in size)
In short: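 In this counter screen, HRE-bla ME-180 cell viability after 17 hrs of compound exposure at 37C was read by CellTiter-Glo luminescence, multiplexed with the beta-lactamase reporter measurement.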

[11] = qHTS assay to identify small molecule agonists of H2AX (AID 1224845; active means well fitted activation curve with a large enough effect in the signal ratio in the repeat runs, not every such curve was filed as active; the % refers to the signal ratio)
In short: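 Wild-type CHO-K1 cells plated overnight, then exposed 3 hr at 37C to compounds at 15 concentrations (0.76% DMSO). Lysed, then HTRF anti-pH2AX(S139)-cryptate/anti-H2AX-d2 detection after 24 hr at room temperature; emissions 665 and 620 nm.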

[12] = qHTS assay to identify small molecule agonists of H2AX - cell viability counter screen (AID 1224847; calls by dose curve; further: top concentration of the series differs between compounds; nearly all actives have a fitted effect of over 30% in size)
In short: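 Cells plated first: CHO-K1, 1000 per well in 10% FBS medium, incubated overnight at 37C. Then 15-point compound titration added (final DMSO 0.76%) for 3 hr. Finally CellTiter-Glo added and luminescence read.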

[13] = qHTS assay to identify small molecule antagonists of the estrogen related receptor (ERR) signaling pathway from Tox21 library (AID 1224848); further: nearly all actives have a fitted effect of over 50% in size
In short: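 Tox21 10K compounds in DMSO tested for ERR pathway antagonism in NTP's ERR cell line; 18 h, 37 C exposure; ONE-Glo luminescence.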

[14] = qHTS assay to identify small molecule agonists of the estrogen related receptor (ERR) signaling pathway from Tox21 library (AID 1224849; calls by dose curve; further: nearly all actives have a fitted effect of over 15% in size)
In short: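 Luciferase activity in ERR pathway reporter cells served as the agonist readout; exposure lasted 18 h at 37 C, with ONE-Glo detection after 30 min at room temperature.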

[15] = qHTS RealTime-Glo MT Cell Viability Assay in HepG2 cells - 24 hour (AID 1224867); further: nearly all actives have a fitted effect of over 50% in size
In short: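 Cells + NanoLuc/prosubstrate dispensed (600 cells/well) → 5 h at 37 C/5% CO2 → compounds in DMSO transferred → 40 h incubation at 37 C, luminescence read at 0, 8, 16, 24, 32, 40 h.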

[16] = A CellTox Green Cytotoxicity Assay to monitor cytotoxicity in HEK293 cells - 0 hour (AID 1224869); further: nearly all actives have a fitted effect of over 50% in size
In short: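 Real-time, in one plate: 600 HEK293 cells/well with dead-cell DNA dye, pinned compound after 5 h, 37 C incubation over 40 h; viable cells give no appreciable fluorescence.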

[17] = qHTS RealTime-Glo MT Cell Viability Assay in HepG2 cells - 40 hour (AID 1224870); further: nearly all actives have a fitted effect of over 50% in size
In short: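 HepG2 cells mixed with RealTime-Glo MT reagents (NanoLuc plus cell-permeant prosubstrate) were seeded at 600 cells/well, incubated 5 h at 37 C/5% CO2, then pinned with compounds in DMSO; nonlytic luminescence tracked viability during 40 h treatment.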

[18] = qHTS assay to identify small molecule agonists of the hypoxia (HIF-1) signaling pathway (AID 1224846; active means well fitted activation curve with a large enough effect in the signal ratio in the repeat runs, not every such curve was filed as active; the % refers to the signal ratio)
In short: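 ME-180 HRE-bla reporter cells; compounds in DMSO, 17 h at 37C; read-out beta-lactamase via CCF4-AM FRET.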

[19] = qHTS RealTime-Glo MT Cell Viability Assay in HEK293 cells - 32 hour (AID 1224868)
In short: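 Tox21 10K qHTS, HEK293, 600 cells/well, RealTime-Glo reagent co-dispensed with cells; 5 h preincubation, compound by pintool, 37 C, luminescence at 0–40 h.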
On the % scale 0 is the no-effect control and ±100 the full control effect.

Chain of Luciferin 4-monooxygenase (Photinus pyralis) (P08659 whole entry, looked up): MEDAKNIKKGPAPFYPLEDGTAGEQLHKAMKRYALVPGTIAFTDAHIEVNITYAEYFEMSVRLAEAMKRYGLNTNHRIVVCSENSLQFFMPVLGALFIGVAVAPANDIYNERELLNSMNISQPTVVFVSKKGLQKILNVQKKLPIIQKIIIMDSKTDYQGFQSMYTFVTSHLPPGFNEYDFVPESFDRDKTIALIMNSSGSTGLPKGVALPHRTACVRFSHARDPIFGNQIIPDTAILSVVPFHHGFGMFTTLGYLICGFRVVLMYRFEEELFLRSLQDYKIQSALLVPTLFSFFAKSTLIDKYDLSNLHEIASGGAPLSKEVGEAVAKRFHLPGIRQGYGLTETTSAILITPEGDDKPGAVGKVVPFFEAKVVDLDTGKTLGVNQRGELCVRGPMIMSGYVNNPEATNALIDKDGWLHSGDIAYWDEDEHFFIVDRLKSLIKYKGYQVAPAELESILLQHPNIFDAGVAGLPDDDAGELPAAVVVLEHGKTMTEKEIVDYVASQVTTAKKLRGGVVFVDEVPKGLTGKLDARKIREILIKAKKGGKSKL
Chain of Thyrotropin receptor (Homo sapiens) (P16473 whole entry, looked up): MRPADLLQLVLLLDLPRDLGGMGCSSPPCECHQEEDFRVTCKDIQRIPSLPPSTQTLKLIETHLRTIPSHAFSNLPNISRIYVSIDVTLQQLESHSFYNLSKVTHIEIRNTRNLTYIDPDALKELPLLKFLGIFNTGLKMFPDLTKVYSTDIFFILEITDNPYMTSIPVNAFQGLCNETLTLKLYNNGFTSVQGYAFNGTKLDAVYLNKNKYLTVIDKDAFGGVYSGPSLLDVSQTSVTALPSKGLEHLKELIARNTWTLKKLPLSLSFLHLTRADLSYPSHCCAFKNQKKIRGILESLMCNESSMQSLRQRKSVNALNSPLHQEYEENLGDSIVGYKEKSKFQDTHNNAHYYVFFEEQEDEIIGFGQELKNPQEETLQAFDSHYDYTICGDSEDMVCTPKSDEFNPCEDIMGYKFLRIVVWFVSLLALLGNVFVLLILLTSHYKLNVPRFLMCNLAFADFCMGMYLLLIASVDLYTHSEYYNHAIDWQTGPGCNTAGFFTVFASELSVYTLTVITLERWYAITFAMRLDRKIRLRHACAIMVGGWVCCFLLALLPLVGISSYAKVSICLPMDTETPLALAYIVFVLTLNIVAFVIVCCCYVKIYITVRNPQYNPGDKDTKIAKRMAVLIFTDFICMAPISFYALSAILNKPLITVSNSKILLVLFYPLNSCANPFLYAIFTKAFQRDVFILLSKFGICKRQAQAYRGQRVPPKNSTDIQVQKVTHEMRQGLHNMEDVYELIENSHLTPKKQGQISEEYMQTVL
Chain of Nuclear receptor subfamily 1 group I member 3 (Homo sapiens) (Q14994 whole entry, looked up): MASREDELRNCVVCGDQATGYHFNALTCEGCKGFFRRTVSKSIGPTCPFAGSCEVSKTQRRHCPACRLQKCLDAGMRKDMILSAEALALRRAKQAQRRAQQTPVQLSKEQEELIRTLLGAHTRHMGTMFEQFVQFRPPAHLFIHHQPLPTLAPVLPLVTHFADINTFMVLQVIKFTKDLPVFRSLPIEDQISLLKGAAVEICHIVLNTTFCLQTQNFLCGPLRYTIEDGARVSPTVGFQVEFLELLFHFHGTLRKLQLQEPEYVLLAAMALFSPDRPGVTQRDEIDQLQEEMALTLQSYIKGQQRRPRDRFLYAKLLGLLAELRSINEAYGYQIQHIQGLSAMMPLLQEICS

CC(C)C[C@@H](N)C(=O)O
inactive: viability change, negative = cytotoxic [1] 1.15% [at 19 µM] | activity change, negative = inhibition [2] -3.09% [at 23.6 µM] | viability change, negative = cytotoxic [3] 3.64% [at 19 µM] | activity change, negative = cytotoxicity [4] 0.137% [at 19 µM] | activity, negative = inhibition [5] 4.78% [at 19 µM] | viability change, negative = cytotoxic [6] -8.03% [at 19 µM] | activity, negative = inhibition [7] 0.755% [at 19 µM] | activation [8] -0.0839% [at 19 µM] | activation [9] -1.78% [at 19 µM] | activity change, negative = cytotoxicity [10] 2.77% [at 15.8 µM] | activation (H2AX phosphorylation) [11] -1.49% [at 31.6 µM] | activity change, negative = cytotoxicity [12] -4.41% [at 31.6 µM] | activity, negative = inhibition [13] 12.8% [at 19 µM] | activity change, positive = activation [14] 7.21% [at 19 µM] | activity change, negative = cytotoxicity [15] 3.14% [at 15.8 µM] | cytotoxicity [16] -0.288% [at 15.8 µM] | activity change, negative = cytotoxic [17] 2.01% [at 15.8 µM]

O=[N+]([O-])c1ccc(/C=N\O)o1
inactive: Potency [1] | Potency [2] | outcome [3] | outcome [4] | Potency [5] | outcome [6] | Potency [10] | Potency [11] | outcome [18] | outcome [12] | outcome [15] | Potency [19] | outcome [16] | Potency [17]

O=C1CCCCCCCCCCCCCCO1
inactive: Potency [1] | Potency [2] | outcome [3] | outcome [4] | outcome [6] | Potency [10] | Potency [11] | outcome [18] | outcome [12] | outcome [15] | Potency [19] | outcome [16]

Cc1ccccc1N=C(N)N=C(N)N
inactive: Potency [1] | Potency [2] | outcome [3] | outcome [4] | outcome [6] | Potency [9] | Potency [10] | Potency [11] | outcome [18] | outcome [15] | Potency [19] | outcome [16]
